{
  "source": "the supplement of paper PMC11417369",
  "note": "± gives the standard deviation of the averaged measurements. In all, about 25,000 sequences were measured (“ln(normalized median fluorescence intensity)”: median about 8.9, highest 2% from about 10 on). For the sample, the highest values were picked, then their nearest neighbours and some sequences at random.",
  "data": [
    {"system": "PfAP2-LT AP2 domain (GST-tagged)", "assay": "gcPBM binding intensity (ln(normalized median fluorescence intensity)); higher = stronger DNA binding", "outline": "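Binding intensity is the highest Masliner-normalised natural-log median intensity over replicate spots in either probe orientation. To obtain it, GST-tagged P. falciparum DNA-binding domains made in E. coli were incubated for 1 h on an Agilent 4 × 180k array of primer-extended double-stranded 36-bp intergenic genomic probes plus negative controls. Detection used Alexa488 anti-GST antibody with scanning at 488 nm.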", "values": [
      {"sequence": "TAAAAAAATTCATGCACACGAAATAAAAAGCACCTT [CACACA_site4667]", "gcPBM binding intensity (ln)": "9.21 ± 0.3"},
      {"sequence": "TTTTCTATATAACAACGTACATTTATTATATTATAA [XGTACX_site6148]", "gcPBM binding intensity (ln)": "8.49 ± 0.45"},
      {"sequence": "AACTGCAAAAAAAGACGTACAAATTATTAATTGCAA [XGTACX_site8929]", "gcPBM binding intensity (ln)": "8.88 ± 0.54"},
      {"sequence": "GAGAGAGAAATAAAAAGTACATACATATATATACAT [XGTACX_site2267]", "gcPBM binding intensity (ln)": "8.84 ± 0.58"},
      {"sequence": "AAGGTAAACGGACACACACACATACAAAAAAAAAAA [CACACA_site5961]", "gcPBM binding intensity (ln)": "9.77 ± 0.67"},
      {"sequence": "TAGTATAATATGAACACACACACACGCACAAAAAAA [CACACA_site7035]", "gcPBM binding intensity (ln)": "9.94 ± 0.27"},
      {"sequence": "TATATATAATTATAAGAACACACATATATATATATA [CACACA_site8786]", "gcPBM binding intensity (ln)": "9.46 ± 0.36"},
      {"sequence": "TTTGCCATAAAACACACACACATGTAAACCCCCTTT [CACACA_site1646]", "gcPBM binding intensity (ln)": "9.76 ± 0.2"},
      {"sequence": "AAAACATAACATTGTTGTACTACTAATAAAATAAGT [XGTACX_site6149]", "gcPBM binding intensity (ln)": "8.8 ± 0.52"},
      {"sequence": "AAAAAAAAAAAACACACACACACACCCAAATATATA [CACACA_site150]", "gcPBM binding intensity (ln)": "10.22 ± 0.028"},
      {"sequence": "TATATACACGCACATACACACAAATAAAAAAACACC [CACACA_site7578]", "gcPBM binding intensity (ln)": "9.67 ± 0.31"},
      {"sequence": "AAAAAAAAAAAAAAAACATGCAGTTAGTGGTTTTTT [TGCATGCA_site243]", "gcPBM binding intensity (ln)": "8.82 ± 0.4"},
      {"sequence": "ATAAAAATAAAAAGTGTGCACACAAAAATATATATA [GTGCAC_site9931]", "gcPBM binding intensity (ln)": "9.62 ± 0.36"},
      {"sequence": "TATATGTTATATTGGACACACACAATAAACATTATG [CACACA_site8480]", "gcPBM binding intensity (ln)": "9.21 ± 0.38"},
      {"sequence": "TTTTTTCAATAAATAATCGTATATTGAATAATAATA [CACACA_negctrl_site822]", "gcPBM binding intensity (ln)": "8.07 ± 0.37"},
      {"sequence": "GAATTATATACTTATTGTACAAAAAAAAAAAAAAAA [XGTACX_site3193]", "gcPBM binding intensity (ln)": "8.36 ± 0.4"},
      {"sequence": "CACAGACACGGACACACACACACAAAAAAAAAAAGA [CACACA_site4436]", "gcPBM binding intensity (ln)": "10.1 ± 0.55"},
      {"sequence": "TTTTTTAAGTAATGAAATGATTTTCTTATAGAATAA [GTGCAC_negctrl_site395]", "gcPBM binding intensity (ln)": "7.96 ± 0.36"},
      {"sequence": "TACACCCACCAACACACACACACACCCAAAAAAAAA [CACACA_site498]", "gcPBM binding intensity (ln)": "10.1 ± 0.14"},
      {"sequence": "AAAACACCCAAACACACACACACATATATATATATA [CACACA_site9119]", "gcPBM binding intensity (ln)": "10.2 ± 0.35"},
      {"sequence": "AAAACAAACAGACACACACACATATTTATATTTATA [CACACA_site7681]", "gcPBM binding intensity (ln)": "9.79 ± 0.4"},
      {"sequence": "GCTTATTAATATCATACACACATAGATATATTTATA [CACACA_site3104]", "gcPBM binding intensity (ln)": "8.91 ± 0.39"},
      {"sequence": "AAAAAAAAAAAAAAGAGTACATTTATTTATATATCT [XGTACX_site2381]", "gcPBM binding intensity (ln)": "8.46 ± 0.33"},
      {"sequence": "AAAAAAAAAAAACATACACACAAATATATACATACA [CACACA_site4011]", "gcPBM binding intensity (ln)": "9.15 ± 0.33"},
      {"sequence": "CACAAACAAAAACACACACACACACCCACAAAAATG [CACACA_site2429]", "gcPBM binding intensity (ln)": "10.2 ± 0.34"},
      {"sequence": "AAAAATTTTAATTAGGAACACACATATATATATATA [CACACA_site9016]", "gcPBM binding intensity (ln)": "9.48 ± 0.42"},
      {"sequence": "AAAAAAAAAAAAAAATGTACATATATAATATTTATA [XGTACX_site5117]", "gcPBM binding intensity (ln)": "8.54 ± 0.57"},
      {"sequence": "CACAAAAAGAAACACACACACATATATATATATATA [CACACA_site999]", "gcPBM binding intensity (ln)": "10 ± 0.37"},
      {"sequence": "ACAGAAAAAAGACACACACACATAATATACATACAT [CACACA_site6991]", "gcPBM binding intensity (ln)": "10.1 ± 0.42"},
      {"sequence": "AATACATATAATACAACACACAAGTAATATAAACCT [CACACA_site3597]", "gcPBM binding intensity (ln)": "9.34 ± 0.29"},
      {"sequence": "ATTAAATCCGCACGCACACACACATATTAATAAAAA [CACACA_site3992]", "gcPBM binding intensity (ln)": "9.71 ± 0.33"},
      {"sequence": "AATGAAGACTTTTTTACACACTTCATATATTATATA [CACACA_site2034]", "gcPBM binding intensity (ln)": "8.9 ± 0.39"},
      {"sequence": "CACACCACCAACAAAAGTACATACATATATATATAT [XGTACX_site5781]", "gcPBM binding intensity (ln)": "9.65 ± 0.14"},
      {"sequence": "AATAAATTTAGACACACACACACATATAAATAAATA [CACACA_site6531]", "gcPBM binding intensity (ln)": "10.1 ± 0.23"},
      {"sequence": "CATATACATAGACACACACACACATAAATAAATATA [CACACA_site6749]", "gcPBM binding intensity (ln)": "9.91 ± 0.33"},
      {"sequence": "AATAAGTATACACATACACACACACCCAAAAAAAAA [CACACA_site8034]", "gcPBM binding intensity (ln)": "10 ± 0.39"},
      {"sequence": "GTATAATATGAACACACACACACACCCAAAAAAAAA [CACACA_site5152]", "gcPBM binding intensity (ln)": "10.3 ± 0.45"},
      {"sequence": "ACTTGTAAGAAACACACACACACACCGATATATATA [CACACA_site4594]", "gcPBM binding intensity (ln)": "10.1 ± 0.31"},
      {"sequence": "TATAAATATACAAAGGTGCATAAAAAGTTATGTTTT [GTGCAC_site9832]", "gcPBM binding intensity (ln)": "8.72 ± 0.44"},
      {"sequence": "TCTATACCTATTCTTACACACATATGTATAAATATA [CACACA_site6407]", "gcPBM binding intensity (ln)": "9.04 ± 0.36"},
      {"sequence": "TTATATATATTTAAAAAAATAACATAAATAAATAAA [CACACA_negctrl_site347]", "gcPBM binding intensity (ln)": "8.29 ± 0.52"},
      {"sequence": "AATAGAATAATCCTTACACACACACCCACACGAATA [CACACA_site8053]", "gcPBM binding intensity (ln)": "9.87 ± 0.16"},
      {"sequence": "TATTTTTTTTCGTAATGTACATAAAAAATGCAAAAA [XGTACX_site8491]", "gcPBM binding intensity (ln)": "8.27 ± 0.36"},
      {"sequence": "TTTTTGTAATATTATGATGTCATATATATATATATA [XGTACX_negctrl_site618]", "gcPBM binding intensity (ln)": "9.035 ± 0.078"},
      {"sequence": "ATATATTTCAAAGGGGTGCAGGCATATTTAAGCAAA", "gcPBM binding intensity (ln)": "8.69 ± 0.49"},
      {"sequence": "ATTCATTCATATGTTACACACACACCCACCCATAAA [CACACA_site9066]", "gcPBM binding intensity (ln)": "9.71 ± 0.23"},
      {"sequence": "GGAAATTAACAGAACACAATGTAACAATTTCTAACA [CACACA_negctrl_site1250]", "gcPBM binding intensity (ln)": "8.85 ± 0.4"},
      {"sequence": "AAGGTATTTATAACTACACACTTATTTATAACCTAA [CACACA_site6194]", "gcPBM binding intensity (ln)": "8.7 ± 0.43"},
      {"sequence": "CACGCATACAGACACACACACACACGGATATAAATA [CACACA_site6445]", "gcPBM binding intensity (ln)": "10.2 ± 0.4"},
      {"sequence": "TCCTTTTCTTAATTTAAAAAATATAAAAAAAACGAA [CACACA_negctrl_site1821]", "gcPBM binding intensity (ln)": "7.94 ± 0.34"},
      {"sequence": "TTAACAAATAAACACACACACACACCCAAAAAAAAA [CACACA_site8068]", "gcPBM binding intensity (ln)": "10.3 ± 0.2"},
      {"sequence": "AAAATATGTAGCTACACACACATAAACAAAATAACA [CACACA_site1007]", "gcPBM binding intensity (ln)": "9.41 ± 0.3"},
      {"sequence": "AAAAAGAAAAAACGAAGTACAATTATAAGATTATAT [XGTACX_site410]", "gcPBM binding intensity (ln)": "8.86 ± 0.47"}
    ]}
  ]
}
